DT40 TDP1 CPT = growth inhibition of DT40 Tdp1-/-;hTDP1 cells with camptothecin (screen for TDP1 inhibitors); chicken DT40 Tdp1-/-;hTDP1 cells + 20 nM CPT, ATP luminescence, 48 h; Potency, µM (titrated, usually from 46.2 µM), hits mostly inhibitors; 420,000 tested, 12% active; AID 686979; note: nearly all actives have a fitted effect of over 55% in size
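Cell growth measured by CellTiter-Glo luminescence after a minimum 48 h, 37 C compound exposure with 20 nM CPT in Tdp1-knockout DT40 cells stably expressing hTDP1, seeded 400/well; qHTS titration format.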
DT40 TDP1 no CPT = qHTS for Inhibitors of human tyrosyl-DNA phosphodiesterase 1 (TDP1): qHTS in cells in absence of CPT | DT40 Tdp1-/- hTDP1 cells, no CPT, ATP luminescence, 48 h | Potency, µM (series often up to 46.2 µM), hits mostly inhibitors | 420,000 tested, 15% active; note: nearly all actives have a fitted effect of over 55% in size
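Camptothecin absent (DMSO only). Human TDP1-complemented DT40 knockout cells, 400 cells/well, 37 °C for minimum 48 hr; ATP measured via CellTiter-Glo, 30 min dark incubation, luminescence.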
HT1080NT lethal = kills 2HG-producing HT-1080-NT fibrosarcoma cells. Potency, µM (doses to about 46.1 µM), actives largely listed as cytotoxic. HT-1080-NT fibrosarcoma viability, CellTiter-Glo ATP luminescence, 48 h. 360,000 tested, 1.6% active. AID 686970;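 note: NT is the 2HG producing partner of a matched IDH1 knockdown line; nearly all actives have a fitted effect of over 55% in size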
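Fibrosarcoma NT cells, 750 per well in 5% FBS RPMI, were exposed to compound for 48 hours. Viability: CellTiter-Glo luminescence.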
IL-1B inflam inh = blocks inflammasome-driven IL-1 beta release. THP-1 LPS/ATP IL-1B secretion, AlphaLISA, 16 h; stronger effect = lower value. activity change, % at 57.5 µM. 360,000 tested, 4.7% active; in the data active = activity change below about -50%; inconclusive = mostly about -30% to -49%
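THP-1 cells pretreated 1 hr with compounds (up to 57.5 uM final), then stimulated with LPS (250 ng/mL final) plus ATP (1.25 mM final); secreted IL-1B measured by AlphaLISA after 16 hr, decreased signal indicating inhibition.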
HT1080 IDH1KD tx = HT-1080 IDH1 knockdown cell toxicity (counter line); HT-1080 IDH1 knockdown viability, ATP luminescence, 48 h; Potency, µM (highest dose often 46.1 µM), most hits filed as cytotoxic; 360,000 tested, 2% active; AID 686971
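Assay cells: HT-1080 with IDH1 knockdown, 750 per well, RPMI/5% FBS. Exposure: 48 h at 37 °C following 2 h pre-incubation. Read: CellTiter-Glo luminescence; fitted concentration-response, curve class assigned.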
Large screens that a line does not name were inactive. This is a sample that favours compounds with a hit; in the whole collection about 19% have one here. Unless noted, calls come from the whole dose curve; as a rule, active = well fitted curve in the direction sought with a large enough effect; inconclusive = small, poorly fitted or top-dose-only effect, or another doubt; inactive = no such curve, though single readings can be large; an effect the other way counts as inactive or inconclusive.

CCc1ccc(NC(=O)C2CCC(CNS(=O)(=O)c3ccc4c(c3)CC(C)N4C(C)=O)CC2)cc1 (stereo not given)	DT40 TDP1 CPT 21µM, DT40 TDP1 no CPT 7.3µM (no result: HT1080NT lethal, IL-1B inflam inh, HT1080 IDH1KD tx)
Cc1ccc(S(N)(=O)=O)cc1NC(=O)/C=C/c1ccc2c(c1)OCO2	none
COc1ccc(N2C(=O)C(CC(=O)Nc3ccccc3)N(Cc3cccs3)C2=O)cc1 (stereo not given)	DT40 TDP1 CPT inconclusive, DT40 TDP1 no CPT inconclusive
CC(C)(C)NC(=O)COC(=O)c1ccc(NC(=O)CC#N)cc1	DT40 TDP1 CPT 1.5µM
Cc1ncn(-c2ccc(C(=O)Oc3ccccc3)cn2)n1	none
CC1CCCN(C(=O)COc2ccc(-c3ccccc3)cc2)C1 (stereo not given)	DT40 TDP1 CPT inconclusive, DT40 TDP1 no CPT 15µM, IL-1B inflam inh inconclusive
Cc1nn(CC(=O)NCc2ccc(C(=O)O)cc2)c(C)c1[N+](=O)[O-]	none
Cc1ccc(-c2cc(-c3ccc(F)cc3)c(C#N)c(N)n2)o1	DT40 TDP1 CPT inconclusive, DT40 TDP1 no CPT inconclusive, HT1080 IDH1KD tx inconclusive
COc1ccc(N=C2SC(CC(=O)Nc3cccc(Cl)c3)C(=O)N2Cc2ccco2)cc1 (stereo not given)	DT40 TDP1 CPT inconclusive, DT40 TDP1 no CPT inconclusive, HT1080NT lethal inconclusive, IL-1B inflam inh inconclusive, HT1080 IDH1KD tx 16µM
COc1ccc(N(C(=O)COc2cccc(C)c2)S(=O)(=O)c2ccc(C)cc2)cc1	DT40 TDP1 CPT 18µM
Cc1nc(C)n(CC(=O)N2CCCC(C(=O)c3ccc(C(F)(F)F)cc3)C2)n1 (stereo not given)	none
CC1=C(C(=O)N2CCOCC2)CC(CC(=O)NCc2cccs2)C(=O)N1Cc1ccc(F)cc1 (stereo not given)	none
COC(=O)c1sccc1NC(=O)Nc1cccc([N+](=O)[O-])c1	none
O=C(NCCC(=O)N1CCN(c2ccccn2)CC1)c1ccc([N+](=O)[O-])cc1	none
CN(C)S(=O)(=O)c1cccc(C(=O)OCC(=O)c2c(N)n(C)c(=O)n(C)c2=O)c1	none
CCCN(CCC)c1ccc(/C=C/c2sc3ccccc3[n+]2CCCCI)cc1	DT40 TDP1 CPT 0.32µM, DT40 TDP1 no CPT 0.32µM (no result: HT1080NT lethal, IL-1B inflam inh, HT1080 IDH1KD tx)
CCOC(=O)C1CCN(C(=O)CSc2nnc(-c3ccco3)n2-c2ccccc2)CC1	none
COc1ccc(C(=O)CSc2n[nH]c(=O)n2Cc2ccco2)cc1	DT40 TDP1 no CPT inconclusive
CCCCn1c(SCC(=O)Nc2cc(C(F)(F)F)ccc2Cl)nnc1C(CC)N(C)C (stereo not given)	DT40 TDP1 CPT inconclusive, DT40 TDP1 no CPT 21µM
CC(NC(=O)CCCCCNC(=O)N1CCn2c1nc1ccccc12)c1ccccc1 (stereo not given)	DT40 TDP1 CPT 15µM, IL-1B inflam inh -53
Cc1ccc(-c2nonc2NC(=O)c2ccc(F)cc2)cc1C	DT40 TDP1 CPT inconclusive (no result: HT1080NT lethal, IL-1B inflam inh, HT1080 IDH1KD tx)
C/C(=N\Nc1nc(C(=O)O)cs1)c1ccccc1	none
O=C(Cc1cccs1)Nc1cccc(-c2nc3cc4ccccc4cc3[nH]2)c1	DT40 TDP1 CPT 26µM, DT40 TDP1 no CPT 13µM, HT1080NT lethal 23µM, IL-1B inflam inh -97, HT1080 IDH1KD tx inconclusive
CCOC(=O)C1=C(C)N=c2sc(=Cc3cc(Cl)c(OCC(=O)O)c(OC)c3)c(=O)n2C1c1ccccc1Cl (stereo not given)	DT40 TDP1 CPT inconclusive, DT40 TDP1 no CPT 20.6µM, HT1080NT lethal inconclusive
Cc1cccnc1CNC(=O)C1(C)CCCN1CC(C)C (stereo not given)	DT40 TDP1 CPT 14.6µM, DT40 TDP1 no CPT 14.6µM
CCC(C)NCCOc1ccc(Br)cc1 (stereo not given)	none
COc1ccc2cc(C(c3nnnn3CCc3ccccc3)N3CCCC(C)C3)c(=O)[nH]c2c1 (stereo not given)	DT40 TDP1 CPT inconclusive, DT40 TDP1 no CPT inconclusive, IL-1B inflam inh -85
Cc1nn(CC(=O)Nc2cc(S(=O)(=O)N3CCOCC3)ccc2Cl)c(C)c1[N+](=O)[O-]	DT40 TDP1 no CPT inconclusive
CCCCCCCCN1C(=O)[C@H](CC(=O)NCC2CCCCC2)C[C@@]2(C(=O)OC)CCCCC=C12	DT40 TDP1 CPT 21µM, DT40 TDP1 no CPT 16µM
CCOc1cc(C(=O)Nc2ccc3oc(-c4ccc(CC)cc4)nc3c2)cc(OCC)c1OCC	DT40 TDP1 CPT 23.1µM, DT40 TDP1 no CPT 8.2µM (no result: HT1080NT lethal, IL-1B inflam inh, HT1080 IDH1KD tx)
Cc1cc(Br)ccc1NC(=O)CN(C)C(=O)C1CSC2(C)CCC(=O)N12 (stereo not given)	none
O=c1c2c(C(F)(F)F)cc(C(F)(F)F)nc2[nH]n1-c1ccccc1	DT40 TDP1 CPT 14µM, DT40 TDP1 no CPT inconclusive, HT1080NT lethal inconclusive, IL-1B inflam inh -75, HT1080 IDH1KD tx inconclusive
CCOc1cc(C(=O)N=c2sccn2C)cc(Br)c1OC	DT40 TDP1 CPT 18µM, DT40 TDP1 no CPT 18µM, IL-1B inflam inh inconclusive
O=C(c1cc(-c2cccs2)nc2ccccc12)N1CCN(c2ccccc2)CC1	DT40 TDP1 CPT inconclusive, DT40 TDP1 no CPT inconclusive, HT1080 IDH1KD tx inconclusive
COC(=O)[C@@]12C[C@@H](CC(=O)N3CCSCC3)C(=O)N(Cc3ccc4c(c3)OCO4)C1=CCC(C)(C)C2	DT40 TDP1 CPT inconclusive, DT40 TDP1 no CPT 15µM
CC(Oc1ccc(F)cc1)C(=O)Nc1ccccc1C(=O)N1CCCCC1 (stereo not given)	DT40 TDP1 CPT 15µM, DT40 TDP1 no CPT inconclusive
O=C(O)c1ccc(-c2nc3ccccc3[nH]2)cc1	none
CCOC(=O)c1ccc(NC(=O)CN2CCCCC2)cc1	none (no result: HT1080NT lethal, IL-1B inflam inh, HT1080 IDH1KD tx)
O=C(COC(=O)c1cccc(Br)c1)NCCC1=CCCCC1	none
COc1ccc(NC(=O)CSc2cc(-c3ccccc3)nc(C)n2)cc1	DT40 TDP1 CPT inconclusive (no result: HT1080NT lethal, IL-1B inflam inh, HT1080 IDH1KD tx)
O=C(NCCCN1CCOCC1)c1ccc(CNS(=O)(=O)c2ccc(F)cc2)cc1	none
Cc1ccc(N(CC(=O)NCc2ccco2)C(=O)CNS(=O)(=O)c2ccccc2)c(C)c1	none
CC1CCCCN1c1nc(-c2ccncc2)nc2ccccc12 (stereo not given)	DT40 TDP1 CPT inconclusive, DT40 TDP1 no CPT 18µM, HT1080NT lethal inconclusive, HT1080 IDH1KD tx 29µM
CC(=O)c1sc(NC(=O)c2ccc(COc3ccccc3Cl)o2)nc1C	DT40 TDP1 no CPT inconclusive
COc1ccc(Nc2c(-c3cccc(OC)c3)nc3nc(C)cc(C)n23)cc1	DT40 TDP1 CPT inconclusive, DT40 TDP1 no CPT 20.6µM
CCc1ccc(S(=O)(=O)c2nnn3c2nc(N2CCN(c4ccccc4)CC2)c2cc(Cl)ccc23)cc1	none (no result: HT1080NT lethal, IL-1B inflam inh, HT1080 IDH1KD tx)
CCCCc1nn2c(=O)cc(COC(=O)c3ccccc3NC(=O)c3ccccc3OC)nc2s1	none (no result: HT1080NT lethal, IL-1B inflam inh, HT1080 IDH1KD tx)
